The source of these data is PubChem BioAssay.

Assay [1] can be described thus: antimalarial activity against Dd2 strain (AID 2302;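 active = growth inhibition above 50% at the single 2 µM test dose, taken to imply half-maximal potency below 2 µM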;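 also: 0% = DMSO untreated growth and 100% = chloroquine plus artemisinin killed control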). Conditions: P. falciparum Dd2 in RBCs, LDH growth readout, 72 h; at 2 µM; stronger effect = higher value.
Assay [2] in a line: human hepatoma cell viability loss – ATP luminescence, cytotoxicity control for P. falciparum antimalarial project, primary screen (AID 2303;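 active = inhibition above 50%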;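 also: 0% = DMSO wells and 100% = digitonin-killed cells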). Particulars: HepG2 viability, 24-48 h, at 10 µM, stronger effect = higher value.
Assay [3] addresses L-lactate dehydrogenase (Plasmodium falciparum (isolate CDC / Honduras)) (UniProt Q27743). The assay can be described thus: PfLDH activity inhibition – cell lysate, 3D7 strain, counter-screen for P. falciparum growth inhibition project (AID 2304).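 Also: 0% = vehicle and 100% = reference inhibitor.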 Particulars: P. falciparum 3D7 crude extract, LDH APAD/NBT absorbance; at 2 µM; stronger effect = higher value. (In general: Counterscreens check selectivity or assay interference.)

A short description of assay [4]: inhibition of 3D7 malaria parasite growth – strain 3D7 (AID 2306).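 Also: 0% = DMSO wells and 100% = chloroquine plus artemisinin control wells.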 Conditions: P. falciparum 3D7 erythrocytic growth, LDH absorbance, 72 h; at 2 µM; stronger effect = higher value.
In assay [5] the target is Calcium-dependent protein kinase 1 (Plasmodium falciparum (isolate 3D7)) (UniProt P62344). The assay can be described thus: PfCDPK1 kinase inhibitors, biochemical, TCAMS library (AID 1159585; cut-off not given, nearly all actives have IC50 up to about 0.98 µM;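 also: inhibitors leave more ATP so luminescence rises with inhibition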). Particulars: recombinant PfCDPK1, Kinase-Glo ATP depletion luminescence.
Assay [6] deals with Plasmodium falciparum protein kinase 6 (PK6, PF3D7_1337100) (UniProt Q8IDW1). The assay can be described thus: PfPK6 kinase inhibitors, biochemical, TCAMS library (AID 1159586). Particulars: recombinant PfPK6, Kinase-Glo ATP depletion luminescence.
Assay [7] concerns the target Protein kinase 7 (PK7), Plasmodium falciparum 3D7 (PF3D7_0213400) (UniProt Q7YTF7). The assay can be described thus: inhibition of Plasmodium PK7 catalytic activity – biochemical, TCAMS antimalarial set, Kinase-Glo luminescence (AID 1159587). Particulars: recombinant PfPK7, Kinase-Glo ATP depletion luminescence. (In general: Kinase-Glo measures the ATP left after a reaction by luminescence.)

Assay [8] concerns the target Calcium-dependent protein kinase 4 (Plasmodium falciparum (isolate 3D7)) (UniProt Q8IBS5). The assay can be described thus: PfCDPK4 kinase inhibitors, biochemical, TCAMS library (AID 1159588; cut-off not given, nearly all actives have IC50 up to about 0.91 µM). Conditions: recombinant PfCDPK4, Kinase-Glo ATP depletion luminescence.

The structures appear in SMILES notation. Unmarked numbers belong to inactive results. For part of these data: Entries with a potency or affinity are not part of this list. The source made the active and inactive calls. Unless noted, no rule for the calls is given here.

Protein kinase 7 (PK7), Plasmodium falciparum 3D7 (PF3D7_0213400), sequence (Q7YTF7 1-343): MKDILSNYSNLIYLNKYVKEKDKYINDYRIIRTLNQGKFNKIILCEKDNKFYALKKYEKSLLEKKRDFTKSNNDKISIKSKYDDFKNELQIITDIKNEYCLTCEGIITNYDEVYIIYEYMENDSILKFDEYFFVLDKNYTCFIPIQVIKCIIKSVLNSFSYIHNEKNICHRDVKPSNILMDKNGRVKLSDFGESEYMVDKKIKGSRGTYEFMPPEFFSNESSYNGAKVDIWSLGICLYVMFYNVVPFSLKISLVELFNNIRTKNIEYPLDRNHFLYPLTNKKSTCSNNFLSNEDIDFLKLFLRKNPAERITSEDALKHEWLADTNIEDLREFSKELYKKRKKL
Calcium-dependent protein kinase 4 (Plasmodium falciparum (isolate 3D7)), sequence (Q8IBS5 whole entry, looked up): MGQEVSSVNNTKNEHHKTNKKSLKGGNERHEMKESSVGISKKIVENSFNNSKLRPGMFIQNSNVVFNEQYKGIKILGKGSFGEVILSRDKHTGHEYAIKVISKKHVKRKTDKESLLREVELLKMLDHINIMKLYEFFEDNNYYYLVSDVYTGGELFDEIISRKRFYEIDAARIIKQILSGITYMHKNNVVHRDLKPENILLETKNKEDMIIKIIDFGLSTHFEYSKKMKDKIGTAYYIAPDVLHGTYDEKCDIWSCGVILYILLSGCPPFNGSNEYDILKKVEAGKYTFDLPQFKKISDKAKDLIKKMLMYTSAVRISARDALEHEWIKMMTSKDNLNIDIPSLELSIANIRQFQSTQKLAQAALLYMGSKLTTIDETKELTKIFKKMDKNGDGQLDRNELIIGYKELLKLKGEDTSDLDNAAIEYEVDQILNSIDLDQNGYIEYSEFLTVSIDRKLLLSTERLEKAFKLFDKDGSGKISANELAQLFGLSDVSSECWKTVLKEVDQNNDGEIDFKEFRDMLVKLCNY
Calcium-dependent protein kinase 1 (Plasmodium falciparum (isolate 3D7)), sequence (P62344 whole entry, looked up): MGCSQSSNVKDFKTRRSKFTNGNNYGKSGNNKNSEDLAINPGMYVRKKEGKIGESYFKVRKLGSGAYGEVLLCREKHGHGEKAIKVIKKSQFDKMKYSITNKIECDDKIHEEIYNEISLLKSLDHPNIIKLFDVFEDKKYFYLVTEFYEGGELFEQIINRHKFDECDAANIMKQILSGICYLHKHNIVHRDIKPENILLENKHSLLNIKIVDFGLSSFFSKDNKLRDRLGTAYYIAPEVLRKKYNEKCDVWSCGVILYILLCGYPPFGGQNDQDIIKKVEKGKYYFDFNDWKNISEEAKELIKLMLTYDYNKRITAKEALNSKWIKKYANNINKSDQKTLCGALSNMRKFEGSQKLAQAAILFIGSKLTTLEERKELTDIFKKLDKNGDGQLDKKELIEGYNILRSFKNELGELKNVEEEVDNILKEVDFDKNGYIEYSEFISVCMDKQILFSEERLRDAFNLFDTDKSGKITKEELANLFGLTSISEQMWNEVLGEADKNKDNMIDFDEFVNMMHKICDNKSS
Plasmodium falciparum protein kinase 6 (PK6, PF3D7_1337100), sequence (Q8IDW1 1-305): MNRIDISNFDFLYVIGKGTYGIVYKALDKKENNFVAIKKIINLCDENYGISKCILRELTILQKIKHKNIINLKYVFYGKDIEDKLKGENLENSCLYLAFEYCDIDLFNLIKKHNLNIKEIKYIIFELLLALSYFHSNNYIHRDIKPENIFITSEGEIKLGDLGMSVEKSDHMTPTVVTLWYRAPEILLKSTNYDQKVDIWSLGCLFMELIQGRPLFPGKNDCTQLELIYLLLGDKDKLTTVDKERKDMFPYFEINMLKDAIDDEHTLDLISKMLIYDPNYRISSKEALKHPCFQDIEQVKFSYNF
L-lactate dehydrogenase (Plasmodium falciparum (isolate CDC / Honduras)), sequence (Q27743 whole entry, looked up): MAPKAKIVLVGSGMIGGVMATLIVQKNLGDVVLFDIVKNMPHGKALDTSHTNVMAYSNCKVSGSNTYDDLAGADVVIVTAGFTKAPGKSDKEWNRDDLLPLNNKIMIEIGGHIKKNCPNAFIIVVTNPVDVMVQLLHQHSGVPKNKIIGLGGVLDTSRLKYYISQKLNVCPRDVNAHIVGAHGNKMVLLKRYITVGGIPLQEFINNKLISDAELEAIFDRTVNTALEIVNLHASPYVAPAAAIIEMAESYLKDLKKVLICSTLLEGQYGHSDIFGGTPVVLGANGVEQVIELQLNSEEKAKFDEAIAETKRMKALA

For `COc1ccc(CCNCCCCCCNCCc2cccc([N+](=O)[O-])c2)cc1OC`, the growth inhibition in assay [1] was -3%; in assay [4] it was 93% (active). Moreover, the inhibition (usually the drop in the measured response relative to a control, in per cent) in assay [2] is 13%; in assay [3], -6%. The outcome in assay [5], in assay [6], in assay [7] and in assay [8] was inactive.
As for `COc1ccc2ncc(F)c([C@H](O)CN3CCC(NCc4ccc5c(c4)NC(=O)CO5)CC3)c2c1`, the growth inhibition in assay [1] was 101% (active); in assay [4], 102% (active). Also, the inhibition in assay [2] is 16%; in assay [3] it was -1%. In addition, the result in assay [5], in assay [6], in assay [7] and in assay [8] was inactive.
For `O=C(Nc1ccc(I)cc1)N1CCc2sccc2C1CN1CCCCC1` (centres undefined), the growth inhibition in assay [1] is 0%; in assay [4], 90% (active). Besides, the inhibition in assay [2] was 33%; in assay [3], 6%. Further, the outcome in assay [5], in assay [6], in assay [7] and in assay [8] was inactive.
As to `COc1ccc(-c2ccc(NC(=O)c3ccc(C#N)cc3)cc2)cc1CN1CCCN(C)CC1`, the growth inhibition in assay [1] was 75% (active); in assay [4] it was 99% (active). Further, the inhibition in assay [2] was 27%; in assay [3] it was -3%. Further, the outcome in assay [5], in assay [6], in assay [7] and in assay [8] was inactive.
`CCCc1ccc(Nc2nc(C)cc(N(CC)CCCN3CCCCC3)n2)cc1`: the figures for the growth inhibition in assay [1] and in assay [4] were 95% (active) and 101% (active), respectively. Further, the inhibition in assay [2] was 48%; in assay [3], 5%. Moreover, the result in assay [5], in assay [6], in assay [7] and in assay [8] was inactive.
On to `O=C(Nc1ccccc1Br)N[C@@H]1CCN(c2ccnc3ccccc23)C1`, for which the growth inhibition is 90% (active) in assay [1] and 91% (active) in assay [4]. In addition, the inhibition was 25% in assay [2] and 2% in assay [3]. Further, the outcome in assay [5], in assay [6], in assay [7] and in assay [8] was inactive.
Regarding `COC(=O)c1ccc(NC(=O)Nc2ccc(Cn3ncc(N4CCCNCC4)c(Cl)c3=O)cc2)cc1`, the growth inhibition in assay [1] was 43%; in assay [4], 83% (active). In addition, the inhibition in assay [2] and in assay [3] was -1% each time. The outcome in assay [5], in assay [6], in assay [7] and in assay [8] was inactive.
Regarding `COc1cc2nc(SCCCC#N)n(C3CCCCCC3)c(=N)c2cc1OC`, the growth inhibition in assay [1] is 9%; in assay [4], 89% (active). In addition, the inhibition in assay [2] and in assay [3] was 0% throughout. Moreover, the result in assay [5], in assay [6], in assay [7] and in assay [8] was inactive.
Regarding `COc1ccc2nccc(NN=Cc3cccc(Cl)c3)c2c1`, the values for the growth inhibition in assay [1] and in assay [4] were 99% (active) and 100% (active), respectively. Further, the inhibition is 1% in assay [2] and 3% in assay [3]. In addition, the result in assay [5], in assay [6], in assay [7] and in assay [8] was inactive.
As to `Cc1ccccc1CNc1nccc(NCCC(=O)Nc2ccccc2)n1`, the values for the growth inhibition in assay [1] and in assay [4] were 15% and 90% (active), respectively. Also, the inhibition in assay [2] was 16%; in assay [3], -3%. In addition, the result in assay [5], in assay [6], in assay [7] and in assay [8] was inactive.
As to `COc1cccc(C23N=C(Nc4nc5ccccc5[nH]4)NC2(c2cccc(OC)c2)NC(Nc2nc4ccccc4[nH]2)=N3)c1` (centres undefined), the growth inhibition is 99% (active) in assay [1] and 101% (active) in assay [4]. Further, the inhibition in assay [2] is -9%; in assay [3], 3%. Further, the outcome in assay [5], in assay [6], in assay [7] and in assay [8] was inactive.
`Cc1cccc(C)c1N1CCN(C2CCC(NC(=O)c3cc4ccccc4[nH]3)CC2)CC1` (centres undefined): the growth inhibition was 64% (active) in assay [1] and 101% (active) in assay [4]. Also, the inhibition in assay [2] was 31%; in assay [3] it was -7%. Besides, the result in assay [5], in assay [6], in assay [7] and in assay [8] was inactive.
With `CN=C(NO)NCCN(C)C`, the growth inhibition in assay [1] is -5%; in assay [4], 88% (active). In addition, the results for the inhibition in assay [2] and in assay [3] were -1% and -2%, respectively. Also, the result in assay [5], in assay [6], in assay [7] and in assay [8] was inactive.
Take `Oc1ccc(-c2cc(COc3ccccc3C(F)(F)F)c(C3=CCNCC3)cc2COc2ccccc2C(F)(F)F)cc1`: the values for the growth inhibition in assay [1] and in assay [4] were 62% (active) and 100% (active), respectively. In addition, the results for the inhibition in assay [2] and in assay [3] were 18% and 3%, respectively. The outcome in assay [5], in assay [6], in assay [7] and in assay [8] was inactive.
Regarding `CCN(CCS(C)(=O)=O)Cc1ccc(-c2ccc3ncnc(Nc4ccc(OCc5cccc(F)c5)c(Cl)c4)c3c2)o1`, the results for the growth inhibition in assay [1] and in assay [4] were 63% (active) and 101% (active), respectively. Moreover, the inhibition was 5% in assay [2] and -7% in assay [3]. For the same molecule, the outcome in assay [5], in assay [6], in assay [7] and in assay [8] was inactive.
In the case of `CCCNCc1ccc(-c2ccc(CN(CCOC)C(=O)CCCOCc3ccccc3)cc2)nc1`, the growth inhibition in assay [1] was 13%; in assay [4] it was 93% (active). The inhibition in assay [2] was -2%; in assay [3], 2%. In addition, the result in assay [5], in assay [6], in assay [7] and in assay [8] was inactive.
Consider `O=S(=O)(Nc1cccc(CCN2CCCCC2CCN2CCCC2)c1)c1ccc2ccccc2c1` (centres undefined), for which the growth inhibition is 40% in assay [1] and 91% (active) in assay [4]. Moreover, the inhibition is 22% in assay [2] and -2% in assay [3]. Moreover, the result in assay [5], in assay [6], in assay [7] and in assay [8] was inactive.
Consider `N=C(N)c1cccc(-c2cc(-c3cccc(C(=N)N)c3)on2)c1`, for which the growth inhibition in assay [1] is 78% (active); in assay [4], 96% (active). The inhibition was 8% in assay [2] and 3% in assay [3]. For the same molecule, the result in assay [5], in assay [6], in assay [7] and in assay [8] was inactive.
